# Laboratory results: PubChem BioAssay (NCI)
# This is part of a sample that, as a whole, favours compounds with a hit. Of some 79,000 tested, about 15% had one in any assay. Unmarked numbers belong to inactive results. Active and inactive are the calls of the source. Cut-off read from the data, not from the text of the source: active = growth inhibition above about 70%; inactive = the rest.
# What was measured:
# [1] = NCI Yeast Anticancer Drug Screen. Data for the wt1 strain (AID 149);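 note: 0% = growth of vehicle-treated wt1 cultures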; details: S. cerevisiae wt1 strain (SPY 50644) growth inhibition, hits give high values
# How it was run: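 wt1 yeast, compound-treated; % growth inhibition vs vehicle control.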
# [2] = NCI Yeast Anticancer Drug Screen. Data for the rad50EPP+ strain (AID 151);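 note: 0% = growth of vehicle-treated control cultures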; details: S. cerevisiae rad50 mutant strain, hits give high values
# How it was run: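 Read-out is yeast growth inhibition relative to vehicle; cells used were the rad50EPP+ strain.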
# [3] = NCI Yeast Anticancer Drug Screen. Data for the mgt1 strain (AID 153); details: S. cerevisiae mgt1 mutant growth inhibition, hits give high values
# How it was run: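 Measured: inhibition of mgt1 yeast growth by compound, normalized to vehicle-treated cultures.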
# [4] = NCI Yeast Anticancer Drug Screen. Data for the rad50 strain (AID 155);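 note: 0% = growth of vehicle-only cultures of the same strain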; details: S. cerevisiae rad50 strain growth inhibition, hits give high values
# How it was run: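 Genetically altered yeast (DNA repair pathway); compound treatment; growth inhibition vs vehicle ctrl.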
# [5] = NCI Yeast Anticancer Drug Screen. Data for the mec2-1 strain (AID 157); details: S. cerevisiae mec2-1 strain, hits give high values
# How it was run: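 Using mec2-1 yeast: add compound, measure growth, express inhibition versus vehicle-treated cultures.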
# [6] = NCI Yeast Anticancer Drug Screen. Data for the rad14 strain (AID 159);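 note: 0% = growth of vehicle-treated control cultures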; details: S. cerevisiae rad14 strain growth inhibition, hits give high values
# How it was run: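 Test compounds were applied to a repair-deficient yeast strain. Its growth was then compared with that of cultures given vehicle alone, and inhibition was expressed relative to those controls.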
# [7] = NCI Yeast Anticancer Drug Screen. Data for the sgs1 mgt1 strain (AID 161);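 note: 0% = growth of cultures given vehicle only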; details: S. cerevisiae sgs1 mgt1 strain, hits give high values
# How it was run: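 Percent growth inhibition was derived by comparing compound-exposed mutant yeast with vehicle-exposed cultures. The strain carries alterations in DNA damage repair.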
# [8] = NCI Yeast Anticancer Drug Screen. Data for the CLN2oe strain (AID 163);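 note: 0% = growth of vehicle-only control cultures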; details: S. cerevisiae CLN2oe strain, hits give high values
# How it was run: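 Whole-cell yeast growth assay. A strain engineered for altered cell-cycle control received compound, and inhibition relative to vehicle-treated cultures was recorded.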
# [9] = NCI Yeast Anticancer Drug Screen. Data for the cln2 rad14 strain (AID 165);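 note: 0% = growth equal to vehicle treated cultures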; details: S. cerevisiae cln2 rad14 strain, hits give high values
# How it was run: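 Yeast strain cln2 rad14, bearing defects in cell cycle control and DNA repair, serves as the test system; values reflect growth inhibition compared with vehicle.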
# [10] = NCI Yeast Anticancer Drug Screen. Data for the bub3 strain (AID 167); details: S. cerevisiae bub3 mutant strain, hits give high values
# How it was run: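 Yeast carrying a defined mutation is treated with each compound, and growth is compared with that of vehicle-exposed cells to give inhibition.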
# [11] = NCI Yeast Anticancer Drug Screen. Data for the wt2 strain (AID 169);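 note: 0% = growth of vehicle-treated yeast cultures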; details: S. cerevisiae wt2 strain growth inhibition, hits give high values
# How it was run: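 Treated yeast vs. vehicle-treated yeast: growth inhibition determined.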
# [12] = NCI Yeast Anticancer Drug Screen. Data for the mlh1 strain (AID 171);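 note: 0% = growth of vehicle-treated control cultures of the same strain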; details: S. cerevisiae mlh1 strain growth inhibition, hits give high values
# How it was run: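 A yeast strain with a defined genetic lesion serves as the test organism. Cultures receive compound or vehicle, and growth is measured.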
# [13] = NCI Yeast Anticancer Drug Screen. Data for the sgs1 strain (AID 173);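 note: 0% = growth of vehicle-only control cultures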; details: S. cerevisiae sgs1 mutant, hits give high values
# How it was run: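 A genetically defined yeast mutant is incubated with the test compound, and its growth is compared to that of the same strain given vehicle.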
# [14] = NCI Yeast Anticancer Drug Screen. Data for the mlh1 rad18 strain (AID 175); details: S. cerevisiae mlh1 rad18 strain growth inhibition, hits give high values
# How it was run: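 Steps: expose repair-defective yeast to compound; measure growth; express inhibition against vehicle-treated controls.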
# [15] = NCI Yeast Anticancer Drug Screen. Data for the rad18 strain (AID 177); details: S. cerevisiae rad18 mutant growth inhibition, hits give high values
# How it was run: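 Measured value is growth inhibition of a yeast strain bearing a DNA repair alteration, referenced to vehicle-treated cells.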
# [16] = at 5.0 µM (retest, dose inferred, filed as 0.5)
# [17] = at 50.0 µM (retest, dose inferred, filed as 5.0)
smiles,measurement,setting,value
O=C1C(C(O)(C(F)(F)F)C(F)(F)F)CCC1C(O)(C(F)(F)F)C(F)(F)F (stereo not drawn),growth inhibition,[1]; at 1.2 µM,3%
same,growth inhibition,[1]; at 3.7 µM,6%
same,growth inhibition,[1]; at 11.0 µM,8%
same,growth inhibition,[1]; at 33.0 µM,19%
same,growth inhibition,[1]; at 100.0 µM,33%
same,growth inhibition,[2]; at 1.2 µM,-3%
same,growth inhibition,[2]; at 3.7 µM,-2%
same,growth inhibition,[2]; at 11.0 µM,3%
same,growth inhibition,[2]; at 33.0 µM,18%
same,growth inhibition,[2]; at 100.0 µM,10%
same,growth inhibition,[3]; at 1.2 µM,1%
same,growth inhibition,[3]; at 3.7 µM,2%
same,growth inhibition,[3]; at 11.0 µM,8%
same,growth inhibition,[3]; at 33.0 µM,9%
same,growth inhibition,[3]; at 100.0 µM,34%
same,growth inhibition,[4]; at 1.2 µM,-4%
same,growth inhibition,[4]; at 3.7 µM,-14%
same,growth inhibition,[4]; [16],2%
same,growth inhibition,[4]; at 11.0 µM,-22%
same,growth inhibition,[4]; at 33.0 µM,3%
same,growth inhibition,[4]; [17],33%
same,growth inhibition,[4]; at 50.0 µM,22.3%
same,growth inhibition,[4]; at 100.0 µM,30%
same,growth inhibition,[5]; at 1.2 µM,7%
same,growth inhibition,[5]; at 3.7 µM,8%
same,growth inhibition,[5]; [16],9%
same,growth inhibition,[5]; at 11.0 µM,10%
same,growth inhibition,[5]; at 33.0 µM,20%
same,growth inhibition,[5]; [17],26%
same,growth inhibition,[5]; at 50.0 µM,42.6%
same,growth inhibition,[5]; at 100.0 µM,32%
same,growth inhibition,[6]; at 1.2 µM,4%
same,growth inhibition,[6]; at 3.7 µM,6%
same,growth inhibition,[6]; at 11.0 µM,14%
same,growth inhibition,[6]; at 33.0 µM,28%
same,growth inhibition,[6]; at 100.0 µM,49%
same,growth inhibition,[7]; [16],4%
same,growth inhibition,[7]; [17],54%
same,growth inhibition,[7]; at 50.0 µM,67.3%
same,growth inhibition,[8]; at 1.2 µM,5%
same,growth inhibition,[8]; at 3.7 µM,2%
same,growth inhibition,[8]; at 11.0 µM,8%
same,growth inhibition,[8]; at 33.0 µM,27%
same,growth inhibition,[8]; at 100.0 µM,42%
same,growth inhibition,[9]; [16],83% (active)
same,growth inhibition,[9]; [17],46%
same,growth inhibition,[9]; at 50.0 µM,14.2%
same,growth inhibition,[10]; at 1.2 µM,-1%
same,growth inhibition,[10]; at 3.7 µM,0%
same,growth inhibition,[10]; [16],-12%
same,growth inhibition,[10]; at 11.0 µM,0%
same,growth inhibition,[10]; at 33.0 µM,11%
same,growth inhibition,[10]; [17],32%
same,growth inhibition,[10]; at 50.0 µM,28.4%
same,growth inhibition,[10]; at 100.0 µM,24%
same,growth inhibition,[11]; at 1.2 µM,1%
same,growth inhibition,[11]; at 3.7 µM,4%
same,growth inhibition,[11]; at 11.0 µM,8%
same,growth inhibition,[11]; at 33.0 µM,23%
same,growth inhibition,[11]; at 100.0 µM,39%
same,growth inhibition,[12]; at 1.2 µM,5%
same,growth inhibition,[12]; at 3.7 µM,7%
same,growth inhibition,[12]; at 11.0 µM,11%
same,growth inhibition,[12]; at 33.0 µM,22%
same,growth inhibition,[12]; at 100.0 µM,33%
same,growth inhibition,[13]; at 1.2 µM,3%
same,growth inhibition,[13]; at 3.7 µM,8%
same,growth inhibition,[13]; at 11.0 µM,9%
same,growth inhibition,[13]; at 33.0 µM,28%
same,growth inhibition,[13]; at 100.0 µM,43%
same,growth inhibition,[14]; [16],2%
same,growth inhibition,[14]; [17],49%
same,growth inhibition,[14]; at 50.0 µM,69.5%
same,growth inhibition,[15]; at 1.2 µM,4%
same,growth inhibition,[15]; at 3.7 µM,6%
same,growth inhibition,[15]; at 11.0 µM,3%
same,growth inhibition,[15]; at 33.0 µM,-2%
same,growth inhibition,[15]; at 100.0 µM,11%
